Active and inactive are the calls of the source.
Key:
[1] = compound effects on lung adenocarcinoma cell viability – A549, calcein-AM fluorescence, 48 h, basal, profiling panel (AID 1162); conditions: higher = more signal
[2] = compound effects on differentiated 3T3-L1 adipocyte viability – cell-based, 3T3-L1 adipocytes, calcein-AM fluorescence, 48 h, basal, profiling panel (AID 1163); conditions: 3T3-L1 adipocytes viability, higher = more signal
[3] = compound effects on hepatocellular carcinoma cell viability – HepG2, calcein-AM fluorescence, 48 h, basal, profiling panel (AID 1164); conditions: higher = more signal
[4] = compound effects on multiple myeloma cell viability – MM1S, calcein-AM fluorescence, 48 h, basal, profiling panel (AID 1165); conditions: higher = more signal
[5] = calcein-AM signal in unstimulated myeloma cells – cell-based, calcein-AM fluorescence, 48 h, PK04 Diversity Set, profiling panel (AID 1166); conditions: RPMI8226 myeloma viability, higher = more signal;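 note: cells grown under basal conditions without added stimulus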
[6] = JC-1 mitochondrial signal, unstimulated HepG2 cells – cell-based, JC-1 fluorescence, 24 h, 100 nL compound, profiling panel (AID 1167); conditions: HepG2 mitochondrial potential, higher = more signal
[7] = JC-1 mitochondrial signal, unstimulated adipocytes – cell-based, JC-1 fluorescence, 3T3-L1 adipocytes, 24 h, 100 nL compound, profiling panel (AID 1168); conditions: JC-1 mitochondrial fluorescence, higher = more signal, called active from +8 up or from −8 down
[8] = JC-1 mitochondrial signal, unstimulated myeloma cells – cell-based, JC-1 fluorescence, RPMI8226, 24 h, 100 nL compound, profiling panel (AID 1169); conditions: JC-1 mitochondrial potential fluorescence, higher = more signal
[9] = JC-1 mitochondrial signal, unstimulated MM1S myeloma – cell-based, JC-1 fluorescence, 24 h, 100 nL compound, profiling panel (AID 1170); conditions: MM1S mitochondrial potential, higher = more signal
[10] = resazurin metabolic signal in A549 cells – cell-based, resazurin fluorescence, 24 h, PK04 Diversity Set, profiling panel (AID 1171); conditions: A549 viability, higher = more signal, called active from +8 up or from −8 down
Note: test concentration not given here.

SMILES: COCCOC(=O)N1C(=O)[C@@]2(c3cc(C#CC4(O)CCCCCC4)ccc31)[C@H](C(N)=O)[C@H]1C(=O)O[C@H](c3ccccc3)[C@H](c3ccccc3)N1[C@@H]2c1ccc(OCCO)cc1
- z-score [1]: -0.502
- z-score [2]: -0.0582
- z-score [3]: -1.71
- z-score [4]: -2.99
- z-score [5]: -4.26
- z-score [6]: -1.97
- z-score [7]: -0.69 (inactive)
- z-score [8]: -1.29
- z-score [9]: -1.7
- z-score [10]: -1.54 (inactive)

SMILES: CC(C)(C)OC(=O)CC[C@@]1(C(=O)N2CCOCC2)N=C(c2ccc(OCCCO)cc2)O[C@@H]1c1ccccc1CN=[N+]=[N-]
- z-score [1]: -0.688
- z-score [2]: 1.35
- z-score [3]: -0.261
- z-score [4]: -0.169
- z-score [5]: -1.58
- z-score [6]: 0.259
- z-score [7]: -0.506 (inactive)
- z-score [8]: -0.546
- z-score [9]: -0.567
- z-score [10]: 0.792 (inactive)

SMILES: COc1cccc(C)c1NC(=O)O[C@H]1[C@H](OC(=O)Nc2ccccc2-c2ccccc2)[C@@H](OC(=O)Nc2ccccc2-c2ccccc2)[C@@H](OC)O[C@@H]1CO
- z-score [1]: -2.87
- z-score [2]: 0.458
- z-score [3]: -3.51
- z-score [4]: -3.08
- z-score [5]: -3.27
- z-score [6]: 1.98
- z-score [7]: 1.62 (inactive)
- z-score [8]: -0.928
- z-score [9]: -1.41
- z-score [10]: -4.57 (inactive)

SMILES: COCCCNC(=O)[C@@]1(Cc2ccccc2I)c2ccccc2C(=O)N(Cc2ccccc2C(F)(F)F)[C@H]1c1ccc(CO)cc1
- z-score [1]: -0.369
- z-score [2]: -0.884
- z-score [3]: -0.305
- z-score [4]: -1.14
- z-score [5]: -1.61
- z-score [6]: 0.405
- z-score [7]: -1.19 (inactive)
- z-score [8]: -0.578
- z-score [9]: -0.553
- z-score [10]: 1.77 (inactive)

SMILES: C=CCNC(=O)[C@@H]1[C@H]2C(=O)O[C@H](c3ccccc3)[C@H](c3ccccc3)N2[C@H](c2ccc(OCCO)cc2)[C@@]12C(=O)Nc1ccc(C#CC3=CCCCC3)cc12
- z-score [1]: -1.25
- z-score [2]: 0.73
- z-score [3]: -1.18
- z-score [4]: -2.12
- z-score [5]: -2.66
- z-score [6]: -1.11
- z-score [7]: -0.194 (inactive)
- z-score [8]: -1.19
- z-score [9]: -1.24
- z-score [10]: -1.49 (inactive)

SMILES: Cc1c(NC(=O)/C(C#N)=C/C=C/c2ccc([N+](=O)[O-])cc2)c(=O)n(-c2ccccc2)n1C
- z-score [1]: 0.251
- z-score [2]: -0.141
- z-score [3]: -0.182
- z-score [4]: -1.02
- z-score [5]: -0.787
- z-score [6]: -1.19
- z-score [7]: 0.0244 (inactive)
- z-score [8]: -0.278
- z-score [9]: 0.096
- z-score [10]: 0.0981 (inactive)

SMILES: C=CCN1C(=O)[C@@]2(O[C@@H](CCO)[C@H]([Si](C)(C)c3ccc(OC)cc3)[C@H]2C)c2cc(N3CCCCC3=O)ccc21
- z-score [1]: -0.816
- z-score [2]: 0.146
- z-score [3]: -4.51
- z-score [4]: -2.69
- z-score [5]: -4.05
- z-score [6]: -1.44
- z-score [7]: -0.0545 (inactive)
- z-score [8]: -1.01
- z-score [9]: -1.75
- z-score [10]: -2.04 (inactive)

SMILES: Cc1ccc(S(=O)(=O)N2[C@@H](c3ccccc3)C(C(=O)O)=C[C@H]2C(C)(C)C)cc1
- z-score [1]: -0.756
- z-score [2]: -0.625
- z-score [3]: -0.558
- z-score [4]: 0.611
- z-score [5]: -0.711
- z-score [6]: -0.747
- z-score [7]: -0.465 (inactive)
- z-score [8]: -0.369
- z-score [9]: -0.953
- z-score [10]: -1.11 (inactive)

SMILES: CCCCC(=C=CC[C@H](O)c1ccccc1OCCO)CCO
- z-score [1]: -0.341
- z-score [2]: -0.358
- z-score [3]: 0.285
- z-score [4]: -0.0455
- z-score [5]: -0.857
- z-score [6]: -0.95
- z-score [7]: 0.101 (inactive)
- z-score [8]: -0.193
- z-score [9]: -0.434
- z-score [10]: 0.356 (inactive)

SMILES: C=C[C@H](C)[C@@H](OC(=O)Nc1ccc(SC)cc1)c1ccc(OCCO)cc1
- z-score [1]: -0.305
- z-score [2]: -0.0489
- z-score [3]: -0.232
- z-score [4]: -1.69
- z-score [5]: -1.81
- z-score [6]: -3.37
- z-score [7]: -0.168 (inactive)
- z-score [8]: -0.639
- z-score [9]: -0.114
- z-score [10]: -0.505 (inactive)

SMILES: C=C(C(=O)CC[C@@H](OC(=O)c1ccccc1-c1ccccc1C(=O)O)c1cccc(OCCO)c1)C(C)C
- z-score [1]: 0.811
- z-score [2]: 0.647
- z-score [3]: -0.474
- z-score [4]: -0.305
- z-score [5]: -0.637
- z-score [6]: -1.12
- z-score [7]: 1.01 (inactive)
- z-score [8]: -0.143
- z-score [9]: 0.0602
- z-score [10]: 1.33 (inactive)

— PubChem BioAssay
